High-throughput results: PubChem BioAssay, Broad Institute
PAX8 inh HTS – PAX8 transcriptional activity inhibition; RMG-I TPO-luciferase reporter, SteadyGlo, 24 h; inhibition, % at 12.6 µM; 1.2% of 360,000 active;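 active means mean replicate inhibition at least 60% with every replicate also reaching 60%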;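 further: luciferase light reporting Pax8 driven TPO promoter activity; plate controls were median of neutral control wells for no effect and mitoxantrone controls for full effect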
Env fusion inh – inhibitors of HIV Env-mediated cell fusion; HeLa-JRFL Env/CEM21 cell fusion, luciferase; inhibition, % at 12.3 µM; 1.1% of 360,000 active; AID 651610;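 active means mean replicate inhibition score of at least 50 and every replicate individually at or above 50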;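 further: 0% = plate neutral controls and 100% = maraviroc near 300 nM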
miR-122 sensor – miR-122 inhibition in Huh7 cells. activation (reporter increase), % at 12.5 µM. 0.3% of 340,000 active. Huh7 miR-122 Renilla luciferase sensor, 48 h; neutral wells = 0, positive control = 100. AID 602342;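 active means mean replicate activation score at least 90 and every replicate individually at or above 90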;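 further: higher luciferase means less miR-122 activity so hits act as miR-122 inhibitors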
C2C12 statin – suppressors of simvastatin-induced myotoxicity in C2C12 myotubes | rescue of ATP level, % at 7.49 µM | ATP luminescence, 48 h; scaled: DMSO 0, geranylgeraniol control 100 | 0.78% of 330,000 active;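 active means mean ATP rescue above about 67%, or every replicate alone reaching that limit, limit read from the data, passing the limit was not always enough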;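 further: myotubes were challenged with 10 µM simvastatin during compound exposure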
INS-1E GSIS act – primary screen for activators of insulin secretion dependent on glucose, INS-1E cells, GLuc reporter luminescence | 0.61% of 370,000 active | INS-1E GLuc reporter insulin secretion, 2-3 h | activation, % at 16.6 µM;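 active means lowest replicate activation of at least 40%, so every replicate reaches that level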;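 further: 0% = median of neutral control wells and 100% = median of IBMX positive control wells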
EWS-Fli block – blocks EWS/Fli oncoprotein-driven transcription; A673 NR0B1-luciferase reporter, viability-normalised; 0.67% of 350,000 active; inhibition, % at 12.6 µM;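 active means mean inhibition of at least 50% after viability correction, with every replicate also passing that limit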;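 further: firefly luciferase signal divided by Alamar Blue viability fluorescence both relative to DMSO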
An asterisk follows results filed as active; [ ] = dose if it differs, or a comment. The list is not random: actives were taken first. Their share in the collection is about 3.1%.

CN(C(=O)COc1cc(=O)n(C)c2ccccc12)c1ccc(Cl)cc1 was read as PAX8 inh HTS 11, Env fusion inh 7, miR-122 sensor -5, C2C12 statin -1, INS-1E GSIS act 9 and EWS-Fli block -5.
For O=C1C(Cl)=C(Nc2ccc3cn[nH]c3c2)C(=O)c2ccccc21 the results were PAX8 inh HTS 81*, Env fusion inh -60, miR-122 sensor -27, C2C12 statin -315, INS-1E GSIS act -43 and EWS-Fli block 46.
CCCNC(=O)C(=O)c1cccn1-c1ccsc1C(=O)OC was read as PAX8 inh HTS 0, Env fusion inh -109, miR-122 sensor -1 and C2C12 statin 119*.
Screening COc1ccc(-c2ccc3c(c2)[C@@H]2[C@@H](CCN2S(=O)(=O)c2ccc(OC)cc2)[C@@H](CO)N3)cc1 returned PAX8 inh HTS 1, miR-122 sensor -4[16.7 µM], C2C12 statin 8, INS-1E GSIS act 10 and EWS-Fli block 3.
Screening Cc1cc([N+](=O)[O-])cc2ncccc12 returned miR-122 sensor -6 and INS-1E GSIS act 86*.
COc1ccc(S(=O)(=O)Nc2ccc3c(c2)C(=O)N([C@H](C)CO)C[C@H](C)[C@@H](CN(C)CC2CC2)O3)cc1 was read as PAX8 inh HTS -18 and INS-1E GSIS act 11.
For COc1ccc2c(c1)C(CC(C)=O)N(c1ccc(-c3cccs3)cc1)C(c1ccsc1)=C2 (configuration not stated) the results were PAX8 inh HTS 64*, Env fusion inh -36, INS-1E GSIS act -34 and EWS-Fli block 18.
`C[C@H]1CN([C@@H](C)CO)C(=O)Cc2cc(NS(=O)(=O)c3ccc(F)cc3)ccc2O[C@@H]1CN(C)C(=O)Nc1ccc(F)cc1` gave Env fusion inh 5[16.7 µM], miR-122 sensor 0[16.7 µM], C2C12 statin -16, INS-1E GSIS act -2 and EWS-Fli block -6.
For CCCNC(=O)c1ccc(CNc2c(N3CCC(C(=O)OCC)CC3)c(=O)c2=O)cc1 the results were miR-122 sensor 0, C2C12 statin 133* and INS-1E GSIS act 3.
For COc1ccc(OC)c(/C=C/C(=O)OCC(=O)N2C(C)CCCC2C)c1 (configuration not stated) the results were PAX8 inh HTS -9, Env fusion inh 92*, miR-122 sensor -5, C2C12 statin -4, INS-1E GSIS act -36 and EWS-Fli block 8.
Screening O=C(C[C@H]1CC[C@@H]2[C@H](COC[C@H](O)CN2Cc2ccc(C(F)(F)F)cc2)O1)NCCc1ccccc1 returned miR-122 sensor -11[16.7 µM], C2C12 statin 20 and INS-1E GSIS act -19.
Screening CCC(C)(C)NC(=O)C(c1cccn1C)N(C(=O)Cn1nnc2ccccc21)c1ccc(OC)cc1OC (configuration not stated) returned Env fusion inh -186, miR-122 sensor 92* and C2C12 statin 12.
C[C@H](CO)N1C[C@H](C)[C@@H](CN(C)S(=O)(=O)c2ccc(Cl)cc2)Oc2c(NC(=O)C3CCCCC3)cccc2C1=O was read as PAX8 inh HTS 8, Env fusion inh -10[16.7 µM], miR-122 sensor 27[16.7 µM], C2C12 statin 143*, INS-1E GSIS act -22 and EWS-Fli block 16.
For COc1ccc(CN(C)C[C@H]2OCCCC[C@H](C)Oc3ccc(NS(=O)(=O)c4ccc(Cl)cc4)cc3C(=O)N([C@H](C)CO)C[C@H]2C)cc1 the results were PAX8 inh HTS 65*, Env fusion inh 40[16.7 µM], miR-122 sensor -2[16.7 µM], INS-1E GSIS act -35 and EWS-Fli block 12.
Screening COc1ccc(NS(=O)(=O)c2ccc(N3CCCC3)c(NC(=S)Nc3ccc(SC(F)F)cc3)c2)cc1 returned PAX8 inh HTS 101*, miR-122 sensor 4, INS-1E GSIS act 1 and EWS-Fli block 3.
Screening CC(C)NC(=O)Nc1cccc2c1O[C@H](CN(C)Cc1ccc(C(=O)O)cc1)[C@H](C)CN([C@@H](C)CO)C2=O returned PAX8 inh HTS -15, miR-122 sensor -6[16.7 µM], C2C12 statin 2, INS-1E GSIS act 24 and EWS-Fli block -1.
`C/C=C/Cn1c(SCc2ccccc2)nc2c1c(=O)[nH]c(=O)n2C` gave miR-122 sensor 2 and C2C12 statin 116*.
For CN1C(=O)C2(c3ccccc31)N(C)CC(c1ccccn1)C21SC(=S)N(Cc2ccco2)C1=O (configuration not stated) the results were PAX8 inh HTS 22, Env fusion inh 32 and miR-122 sensor 1.
For O=C(NCc1ccc(F)cc1)C1(c2cccs2)CCOCC1 the results were PAX8 inh HTS 123*, miR-122 sensor -11, INS-1E GSIS act -2 and EWS-Fli block -1.
For C/C=C/c1ccc2c(c1)O[C@H](CN(C)C(=O)Nc1ccc(C(F)(F)F)cc1)[C@H](C)CN([C@H](C)CO)S2(=O)=O the results were Env fusion inh 38[16.7 µM], miR-122 sensor 51[16.7 µM], C2C12 statin -24, INS-1E GSIS act -25 and EWS-Fli block 23.
COc1ccc(S(=O)(=O)Nc2cc3c(cc2C(C)=O)OCO3)cc1 was read as PAX8 inh HTS 14, Env fusion inh -15, INS-1E GSIS act -7 and EWS-Fli block 55*.
For C[C@H](NC(=O)N(C)C[C@H]1OCc2ccccc2-c2ccccc2C(=O)N([C@H](C)CO)C[C@H]1C)c1ccccc1 the results were PAX8 inh HTS -12, Env fusion inh -26[16.7 µM], C2C12 statin -16, INS-1E GSIS act 22 and EWS-Fli block 5.
Screening C=CC[C@@H](CC(=O)N(CCO)Cc1ccccc1)C(=O)N[C@H](COC(=O)[C@@H](CC=C)Cc1ccc(F)cc1)Cc1c[nH]c2ccccc12 returned PAX8 inh HTS 37, Env fusion inh -9, miR-122 sensor -11, C2C12 statin -1, INS-1E GSIS act -20 and EWS-Fli block 3.
Screening C=CCNc1nc2c(c(=O)n(C)c(=O)n2C)n1CCCCCC returned Env fusion inh 92*, miR-122 sensor -22 and C2C12 statin -17.
Screening Cc1cc(N2CCC(C(=O)NC3CC3)CC2)nc(-c2ccccc2)n1 returned Env fusion inh -27 and miR-122 sensor 0.
CNC[C@H]1OCCCC[C@H](C)Oc2ccc(NS(=O)(=O)c3ccccc3)cc2C(=O)N([C@H](C)CO)C[C@@H]1C was read as PAX8 inh HTS 5, Env fusion inh -12[16.7 µM], miR-122 sensor -3[16.7 µM], C2C12 statin 15, INS-1E GSIS act 7 and EWS-Fli block -2.
Screening O=C(CCl)Nc1cccc(S(=O)(=O)NC2=NCCCCC2)c1 returned PAX8 inh HTS 45, Env fusion inh 6, miR-122 sensor -8, C2C12 statin 6, INS-1E GSIS act 26 and EWS-Fli block 62*.
For Cc1noc(C)c1NC(=O)Nc1cccc2c1O[C@H](CN(C)C(=O)Nc1cccc3ccccc13)[C@@H](C)CN([C@H](C)CO)C2=O the results were PAX8 inh HTS 18, Env fusion inh 2[16.7 µM], miR-122 sensor -6[16.7 µM], C2C12 statin 0, INS-1E GSIS act -4 and EWS-Fli block 3.
